Assay [1] in a line: NCI Yeast Anticancer Drug Screen. Data for the rad50 strain (AID 155).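 Further: 0% = growth of vehicle-only cultures of the same strain.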 The note with it: S. cerevisiae rad50 strain growth inhibition, hits give high values. In short, it runs like this: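 Vehicle-treated cultures provide the reference for the growth inhibition reported for compound-exposed, repair-deficient yeast.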
The nature of assay [2]: NCI Yeast Anticancer Drug Screen. Data for the mec2-1 strain (AID 157). The conditions noted are these: S. cerevisiae mec2-1 strain, hits give high values. In short, it runs like this: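 Vehicle-treated cultures served as reference for growth inhibition of compound-exposed mec2-1 yeast.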
Assay [3] is described as follows: NCI Yeast Anticancer Drug Screen. Data for the sgs1 mgt1 strain (AID 161).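 Further: 0% = growth of cultures given vehicle only.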 The note with it: S. cerevisiae sgs1 mgt1 strain, hits give high values. The procedure, abridged:
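Genetically altered yeast, compound exposure, growth inhibition relative to vehicle.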

The nature of assay [4]: NCI Yeast Anticancer Drug Screen. Data for the cln2 rad14 strain (AID 165).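 Further: 0% = growth equal to vehicle treated cultures.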 The conditions noted are these: S. cerevisiae cln2 rad14 strain, hits give high values. In short, it runs like this:
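Each compound was tested on cln2 rad14 yeast. Inhibition of growth was calculated against vehicle-exposed controls.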

Assay [5] is described as follows: NCI Yeast Anticancer Drug Screen. Data for the bub3 strain (AID 167). The conditions noted are these: S. cerevisiae bub3 mutant strain, hits give high values. The procedure, abridged: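 Mutant yeast screening strain plus compound; vehicle-treated cultures serve as the 0% inhibition reference.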
A short description of assay [6]: NCI Yeast Anticancer Drug Screen. Data for the mlh1 rad18 strain (AID 175). The conditions noted are these: S. cerevisiae mlh1 rad18 strain growth inhibition, hits give high values. In short, it runs like this: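 Vehicle-treated cultures served as the reference for growth inhibition in a yeast strain carrying DNA damage repair alterations exposed to each compound.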

Where [7] appears, read: at 5.0 µM (retest, dose inferred, filed as 0.5).
Setting [8] is: at 50.0 µM (retest, dose inferred, filed as 5.0).

The record followed here is PubChem BioAssay (NCI).

The panel holds about 79,000 compounds, 15% with a hit somewhere; the sample as a whole holds those more often. A number with no mark means an inactive call. The source made the active and inactive calls. No stated cut-off is given here; in the data, active means growth inhibition above about 70%; inactive means the rest.

For the compound `COC1CC(C)(NC(C)=O)C2OC(c3ccccc3)OCC2O1` (configuration not stated), the growth inhibition in assay [1] (setting [7]) is -5%; in assay [1] (setting [8]), -16%; in assay [1] (at 50.0 µM), 81.8% (active); in assay [2] (setting [7]), -11%; in assay [2] (setting [8]) it was -15%; in assay [2] (at 50.0 µM) it was 81.2% (active). Further, the growth inhibition is -7% in assay [3] (setting [7]); -24% in assay [3] (setting [8]); 71.9% (active) in assay [3] (at 50.0 µM); -40% in assay [4] (setting [7]); 10% in assay [4] (setting [8]); 75.5% (active) in assay [4] (at 50.0 µM). In addition, the growth inhibition is -21% in assay [5] (setting [7]); -8% in assay [5] (setting [8]); 82.7% (active) in assay [5] (at 50.0 µM); -1% in assay [6] (setting [7]); -3% in assay [6] (setting [8]); 70.4% (active) in assay [6] (at 50.0 µM).

For `COc1ccc(OC)c2c1C=C[C@H](C1(C)SCCS1)C2C(C)=O` (some centres not stated), the growth inhibition in assay [1] (setting [7]) was 6%; in assay [1] (setting [8]), 82% (active); in assay [1] (at 50.0 µM), 74% (active); in assay [2] (setting [7]) it was -4%; in assay [2] (setting [8]), 88% (active); in assay [2] (at 50.0 µM), 82% (active). In addition, the growth inhibition is 6% in assay [3] (setting [7]); 77% (active) in assay [3] (setting [8]); 80.7% (active) in assay [3] (at 50.0 µM); 7% in assay [4] (setting [7]); 83% (active) in assay [4] (setting [8]); 72.3% (active) in assay [4] (at 50.0 µM). The growth inhibition in assay [5] (setting [7]) is -2%; in assay [5] (setting [8]), 90% (active); in assay [5] (at 50.0 µM), 76.5% (active); in assay [6] (setting [7]), -13%; in assay [6] (setting [8]) it was 92% (active); in assay [6] (at 50.0 µM) it was 77% (active).

As to `CN(C)/N=N/c1nc(Cc2ccccc2)[nH]c1C(N)=O`, the growth inhibition in assay [1] (setting [7]) was 98% (active); in assay [1] (setting [8]) it was 98% (active); in assay [1] (at 50.0 µM), 98.5% (active); in assay [2] (setting [7]), 16%; in assay [2] (setting [8]) it was 99% (active); in assay [2] (at 50.0 µM), 94.6% (active). Further, the growth inhibition in assay [3] (setting [7]) was 38%; in assay [3] (setting [8]), 99% (active); in assay [3] (at 50.0 µM), 99.2% (active); in assay [4] (setting [7]), 29%; in assay [4] (setting [8]), 99% (active); in assay [4] (at 50.0 µM), 92.9% (active). Moreover, the growth inhibition was 67% in assay [5] (setting [7]); 99% (active) in assay [5] (setting [8]); 96.5% (active) in assay [5] (at 50.0 µM); 99% (active) in assay [6] (setting [7]); 99% (active) in assay [6] (setting [8]); 98.8% (active) in assay [6] (at 50.0 µM).

`BrC(Br)=C1C(=C(Br)Br)C(Br)C1Br` (configuration not stated): the growth inhibition was 31% in assay [1] (setting [7]); 69% in assay [1] (setting [8]); 61.6% in assay [1] (at 50.0 µM); -10% in assay [2] (setting [7]); 59% in assay [2] (setting [8]); 77.4% (active) in assay [2] (at 50.0 µM). Also, the growth inhibition in assay [3] (setting [7]) is 72% (active); in assay [3] (setting [8]), 94% (active); in assay [3] (at 50.0 µM) it was 83.8% (active); in assay [4] (setting [7]) it was 19%; in assay [4] (setting [8]), 53%; in assay [4] (at 50.0 µM), 55%. The growth inhibition in assay [5] (setting [7]) was 18%; in assay [5] (setting [8]), 66%; in assay [5] (at 50.0 µM), 73% (active); in assay [6] (setting [7]), 40%; in assay [6] (setting [8]), 71% (active); in assay [6] (at 50.0 µM) it was 71.6% (active).

As to `CC(=O)c1ccc2sc3ccccc3c2c1`, the growth inhibition in assay [1] (setting [7]) is -92%; in assay [1] (setting [8]), 96% (active); in assay [1] (at 50.0 µM), 96% (active); in assay [2] (setting [7]) it was -45%; in assay [2] (setting [8]), 72% (active); in assay [2] (at 50.0 µM) it was 57.6%. Also, the growth inhibition in assay [3] (setting [7]) is -59%; in assay [3] (setting [8]) it was 88% (active); in assay [3] (at 50.0 µM) it was 70.2% (active); in assay [4] (setting [7]), -52%; in assay [4] (setting [8]), 86% (active); in assay [4] (at 50.0 µM) it was 33.4%. Also, the growth inhibition in assay [5] (setting [7]) is -51%; in assay [5] (setting [8]), 85% (active); in assay [5] (at 50.0 µM) it was 88% (active); in assay [6] (setting [7]), -120%; in assay [6] (setting [8]) it was 92% (active); in assay [6] (at 50.0 µM) it was 88.3% (active).

For `O=C(Nc1ccc(C(F)(F)F)cc1[N+](=O)[O-])C(=O)C(C(=O)c1ccc2ccccc2c1)C1OC(=O)c2ccccc21` (configuration not stated), the growth inhibition in assay [1] (setting [7]) was 26%; in assay [1] (setting [8]), 26%; in assay [1] (at 50.0 µM), 2.05%; in assay [2] (setting [7]), 10%; in assay [2] (setting [8]), 10%; in assay [2] (at 50.0 µM) it was 4.85%. Besides, the growth inhibition in assay [3] (setting [7]) was 8%; in assay [3] (setting [8]), 8%; in assay [3] (at 50.0 µM), 13.9%; in assay [4] (setting [7]), 15%; in assay [4] (setting [8]) it was 15%; in assay [4] (at 50.0 µM) it was -28.6%. The growth inhibition in assay [5] (setting [7]) was 9%; in assay [5] (setting [8]), 9%; in assay [5] (at 50.0 µM), 22.7%; in assay [6] (setting [7]) it was 10%; in assay [6] (setting [8]) it was 10%; in assay [6] (at 50.0 µM) it was 10.2%.

On to `CCCCCCCCN(CCCCCCCC)Cc1ccc(Br)cc1`, for which the growth inhibition was 98% (active) in assay [1] (setting [7]); 99% (active) in assay [1] (setting [8]); 99.2% (active) in assay [1] (at 50.0 µM); 96% (active) in assay [2] (setting [7]); 100% (active) in assay [2] (setting [8]); 99.5% (active) in assay [2] (at 50.0 µM). Moreover, the growth inhibition in assay [3] (setting [7]) was 99% (active); in assay [3] (setting [8]), 99% (active); in assay [3] (at 50.0 µM), 99.5% (active); in assay [4] (setting [7]) it was 97% (active); in assay [4] (setting [8]) it was 99% (active); in assay [4] (at 50.0 µM), 99% (active). In addition, the growth inhibition in assay [5] (setting [7]) was 96% (active); in assay [5] (setting [8]) it was 99% (active); in assay [5] (at 50.0 µM) it was 99.2% (active); in assay [6] (setting [7]) it was 97% (active); in assay [6] (setting [8]) it was 99% (active); in assay [6] (at 50.0 µM) it was 99.5% (active).

As to `CN(C)CCCNCC(=O)Nc1ccc(S(=O)(=O)c2ccc(NC(=O)CNCCCN(C)C)cc2)cc1`, the growth inhibition is 2% in assay [1] (setting [7]); 92% (active) in assay [1] (setting [8]); 95.2% (active) in assay [1] (at 50.0 µM); -2% in assay [2] (setting [7]); 97% (active) in assay [2] (setting [8]); 58.7% in assay [2] (at 50.0 µM). The growth inhibition in assay [3] (setting [7]) was -11%; in assay [3] (setting [8]), 95% (active); in assay [3] (at 50.0 µM) it was 97.2% (active); in assay [4] (setting [7]), 7%; in assay [4] (setting [8]), 66%; in assay [4] (at 50.0 µM), 78.1% (active). Besides, the growth inhibition was 2% in assay [5] (setting [7]); 89% (active) in assay [5] (setting [8]); 30.2% in assay [5] (at 50.0 µM); 3% in assay [6] (setting [7]); 96% (active) in assay [6] (setting [8]); 90.2% (active) in assay [6] (at 50.0 µM).

With `CC1(C)OC2C(COC(c3ccccc3)(c3ccccc3)c3ccccc3)OC(n3ccc(=O)[nH]c3=O)C2O1` (configuration not stated), the growth inhibition was 57% in assay [1] (setting [7]); 92% (active) in assay [1] (setting [8]); 75.9% (active) in assay [1] (at 50.0 µM); 35% in assay [2] (setting [7]); 96% (active) in assay [2] (setting [8]); 53.6% in assay [2] (at 50.0 µM). Further, the growth inhibition was 43% in assay [3] (setting [7]); 56% in assay [3] (setting [8]); 75.3% (active) in assay [3] (at 50.0 µM); 28% in assay [4] (setting [7]); 75% (active) in assay [4] (setting [8]); 52.1% in assay [4] (at 50.0 µM). Besides, the growth inhibition in assay [5] (setting [7]) was 42%; in assay [5] (setting [8]) it was 94% (active); in assay [5] (at 50.0 µM), 72.6% (active); in assay [6] (setting [7]) it was 52%; in assay [6] (setting [8]), 95% (active); in assay [6] (at 50.0 µM) it was 70.5% (active).
